Most compounds without a hit are left out; they make up all but 27% or so of the library.
CYP2C19 inhib = blockers of cytochrome P450 2C19 activity – biochemical, luminescence, ADME assay, primary screen. P33261. CYP2C19 Supersomes, luciferin-H EGE luminescence, 30 min. inhibition, % at 5 µM. hit rate 21% among 96,000;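 active means CYP2C19 inhibition above a set limit at 5 µM in the primary screen, cut at about 50% in these data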
CYP2C9 activ = human CYP2C9 activators, primary screen, biochemical, luminescence. Cytochrome P450 2C9 (Homo sapiens), P11712. recombinant CYP2C9, luciferin-H conversion; hits give high values; factor 1 = untreated enzyme, 0 = blocked. activation factor at 5 µM. hit rate 1.4% among 96,000. AID 1024, 2008;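 active means activation factor of 2 or more for CYP2C9 at a 5 µM dose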
Target sequence (P11712 whole entry, looked up): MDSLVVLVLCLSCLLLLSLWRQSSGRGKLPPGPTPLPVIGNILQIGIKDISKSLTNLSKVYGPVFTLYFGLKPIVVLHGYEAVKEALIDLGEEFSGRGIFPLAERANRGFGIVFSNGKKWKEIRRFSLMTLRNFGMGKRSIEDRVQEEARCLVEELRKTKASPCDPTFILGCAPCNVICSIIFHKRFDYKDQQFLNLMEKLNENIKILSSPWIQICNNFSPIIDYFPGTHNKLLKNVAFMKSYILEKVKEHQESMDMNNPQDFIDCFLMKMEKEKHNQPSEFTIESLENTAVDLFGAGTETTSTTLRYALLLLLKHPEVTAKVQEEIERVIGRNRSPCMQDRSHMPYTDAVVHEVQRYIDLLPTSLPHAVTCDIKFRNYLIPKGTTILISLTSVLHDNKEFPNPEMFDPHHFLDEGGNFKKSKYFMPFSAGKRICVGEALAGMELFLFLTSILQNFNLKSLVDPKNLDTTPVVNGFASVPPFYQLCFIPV
CYP2C9 inh = blockers of cytochrome P450 2C9 activity – biochemical, luminescence, ADME assay, primary screen | P11712 | CYP2C9 Supersomes, luciferin-H conversion | inhibition, % at 5 µM | hit rate 20% among 96,000;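 active means blocking of liver enzyme CYP2C9 beyond about 50% at 5 µM, limit read from the data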
EphB4 ephrin blk = EphB4-ephrin-B2 interaction antagonists, primary screen, biochemical, TNYL-RAW peptide probe, fluorescence polarization; EphB4 LBD / TNYL-RAW-Alexa532 peptide; inhibition, % at 7 µM; hit rate 0.15% among 97,000;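 active means inhibition above the screen-wide mean inhibition plus 3 SD, cut at about 15% in these data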
CYP2C19 act = human CYP2C19 activators, primary screen, biochemical, luminescence; Cytochrome P450 2C19 (Homo sapiens), P33261; recombinant CYP2C19, luciferin-H EGE luminescence; hits give high values; 0 = fully inhibited enzyme, 1 = untreated enzyme; activation factor at 5 µM; 96,000 tested, under 10 active; AID 1025, 2008;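 active means activation factor of at least 2 at 5 µM in the primary screen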
Of the large screens only hits and unclear results are named; the others gave an inactive call.

Cc1ccccc1-c1noc(CCC(=O)NCC2CCCO2)n1 (configuration not stated)	none
COc1ccccc1Nc1nc2ccccc2[nH]1	none
CCc1nnc(NC(=O)CSc2ncnc3c2oc2ccccc23)s1	CYP2C9 inh 77
COc1ccccc1-n1c(=O)[nH]c2c(C(N)=O)nc(C3CCCCC3)nc21	none
Cc1ncoc1C(=O)Nc1ccc2c(c1)OCCO2	none
CCCCOc1ccc(-c2nnc(-c3ccncc3)o2)cc1	CYP2C19 inhib 96, CYP2C9 inh 54 (no result: EphB4 ephrin blk)
O=C(Nc1cccc(Cl)c1)c1ccc(NCCCN2CCOCC2)c([N+](=O)[O-])c1	none
CCc1nc(SCC(=O)Nc2sc(C)c(C)c2C(=O)OC)c2ccccc2n1	CYP2C9 inh 54
Cc1ccc(-c2nc(CS(=O)CC(=O)NCc3ccccn3)c(C)o2)cc1 (configuration not stated)	none
CC(=O)c1cccc(NC(=O)C2CCCN2S(=O)(=O)c2cccc3cccnc23)c1 (configuration not stated)	CYP2C19 inhib 56, CYP2C9 inh 92
COc1ccc(CN(Cc2cc3cc4c(cc3[nH]c2=O)OCO4)C(=O)NC2CCCCC2)cc1	CYP2C9 inh 90
COC(=O)COc1ccc(S(=O)(=O)N2CCN(c3ccccc3F)CC2)cc1	none
Cc1cccc(OCCC(=O)Nc2ccc(S(=O)(=O)N3CCCC3)cc2)c1	CYP2C9 inh 66.9
COc1ccc(NC(=O)CCNS(=O)(=O)c2ccc(Br)s2)cc1	CYP2C9 inh 68
CCOCCCn1c(=O)c(NC(=O)c2ccc(OCC)cc2)c2n(c1=S)CCCCC2	none
CSc1nc2ccc(S(=O)(=O)Nc3c(C)n(C)n(-c4ccccc4)c3=O)cc2s1	none
CC(=O)N1CCCc2cc(S(=O)(=O)N3CCN(C4CCCCC4)CC3)ccc21	none (no result: EphB4 ephrin blk)
CCn1nc(C)c(C(=O)Nc2cc(Oc3ccc(Cl)cc3)cc([N+](=O)[O-])c2)c1C	none
O=C(NCc1ccccc1)C12CN(Cc3ccccc3)CC1C(c1cccc([N+](=O)[O-])c1)=NO2 (configuration not stated)	CYP2C19 inhib 74
COc1ccccc1-c1nnc(NC(=O)C(C)C)s1	none (no result: EphB4 ephrin blk)
COc1ccc(NC(=O)N2CCCC2C(=O)Nc2ccc(C)cc2)cc1 (configuration not stated)	none
CCCCCCOc1ccc(OC(=O)c2ccncc2)cc1	none (no result: CYP2C19 inhib, CYP2C9 activ, CYP2C9 inh, CYP2C19 act)
COC(=O)c1ccccc1NC(=O)C12CCC(C)(C(=O)O1)C2(C)C (configuration not stated)	CYP2C19 inhib 57.1
COc1ccc(NC(=O)C2=C(C)C(=O)OC23CCC(C)CC3)cc1Cl (configuration not stated)	none
O=C(NC1CCCCCC1)C1CCN(S(=O)(=O)N2CCC3(CC2)OCCO3)CC1	none
O=C(CC1Nc2ccccc2NC1=O)NCC1COc2ccccc2O1 (configuration not stated)	none
O=C(CSc1ncnc2c1oc1ccccc12)Nc1cccc(Cl)c1	CYP2C9 inh 60
Cc1cccc(C)c1NC(=O)CSc1nnc(CCCCCNC(=O)OC(C)(C)C)o1	CYP2C19 inhib 50, CYP2C9 inh 73
O=C(C1CCCO1)N1CCN(c2c3c(nc4cc(-c5ccc(F)cc5)nn24)CCC3)CC1 (configuration not stated)	none
CC(NC(=O)c1cc2sccc2n1C)c1ccc2c(c1)OCCO2 (configuration not stated)	CYP2C9 inh 81.6
O=C(CN(C1CCCCC1)C1CCCCC1)N1CCc2ccccc2C1	CYP2C19 inhib 76, CYP2C9 inh 65
CCCCCCCCCCSc1n[nH]c(NC(C)=O)n1	none
O=C(COc1ccccc1)N1CCN=C1SCc1cccnc1	none
O=C(C1CCC1)N1CCc2cc(S(=O)(=O)NCCN3CCN(c4ccccc4F)CC3)ccc21	CYP2C9 inh 58.9
C=CCNc1sc(C(=O)c2ccccc2)c(N)c1-c1nc2ccccc2s1	none
COc1ccc(C(=O)CSc2nnc(-c3cccs3)n2-c2ccccc2)cc1	none
O=C(c1ccc(F)cc1)C1CCN(C(=O)c2ccncc2)CC1	CYP2C19 inhib 97.6, CYP2C9 inh 96.6
c1ccc2c(N3CCCC3)nc(-c3ccncc3)nc2c1	CYP2C19 inhib 84
CCN(CC)S(=O)(=O)c1ccc2nc(SC)sc2c1	CYP2C19 inhib 78
CCc1cc2c3c(c1)/C(=C1/SC(N)=NC1=O)C(=O)N3C(C)(C)C=C2C	none
O=C(NCCCN1CCOCC1)C1(c2ccccc2)CCCC1	none
CC1=Nc2cccc3cccc(c23)N1	none
COc1ccc2[nH]c3c(N4CC(C)OC(C)C4)ncnc3c2c1 (configuration not stated)	CYP2C19 inhib 53.6, CYP2C9 inh 68.9
O=C(Nc1cccc(S(=O)(=O)c2cccc(NC(=O)C3CC3)c2)c1)C1CC1	CYP2C19 inhib 99, CYP2C9 inh 60
O=C(CSc1nnc(-c2ccco2)o1)NC(=O)C1COc2ccccc2O1 (configuration not stated)	CYP2C19 inhib 61 (no result: EphB4 ephrin blk)
CCC(C)(c1ccc(C=O)s1)c1ccc(C=O)s1	CYP2C9 inh 52
COC(=O)c1ccsc1NC(=O)CN1CCN(c2ccc(F)cc2)CC1	CYP2C19 inhib 91, CYP2C9 inh 91
CCC(OC(=O)c1cc2sccc2n1C)C(=O)NCC1CCCO1 (configuration not stated)	none
CS(=O)(=O)N1CCC(C(=O)NCc2ccncc2)CC1	CYP2C9 inh 59.4
COc1cccc(C2CC(c3ccccc3OC)n3ncnc3N2)c1 (configuration not stated)	CYP2C19 inhib 96, CYP2C9 inh 66
Cc1cc(C(=O)OCCN2C(=O)c3ccccc3C2=O)c2ccccc2n1	CYP2C19 inhib 67.5, CYP2C9 inh 75.1
COc1ccc(CCNC(=O)c2cc3ccccn3n2)c(OC)c1OC	CYP2C19 inhib 75
CSc1cccc(NC(=O)C2CCCN2S(=O)(=O)c2ccc(Br)s2)c1 (configuration not stated)	CYP2C19 inhib 98, CYP2C9 inh 74
CCC(C)Sc1nc2c(c(=O)[nH]c(=O)n2C)n1CC(O)COc1ccccc1C (configuration not stated)	none (no result: CYP2C19 inhib, CYP2C9 activ, CYP2C9 inh, CYP2C19 act)
CNC(=O)CN1C(=O)NC2(CCc3ccccc32)C1=O (configuration not stated)	none
CCOC(=O)C1CCCN(C(=O)c2cnn3c(C(F)(F)F)cc(-c4ccccc4)nc23)C1 (configuration not stated)	none
CC(C)CC(=O)NN(C)c1nc(-c2ccccc2)nnc1C(F)(F)F	CYP2C19 inhib 78
O=C(c1cc(-c2cccs2)on1)N1CCCc2ccccc21	CYP2C19 inhib 93 (no result: EphB4 ephrin blk)
CCn1c(SCC(=O)c2ccc3ccccc3c2)nnc1-c1ccco1	none

Compound activity from PubChem.
